We go through 13 sequences from doi:10.1101/2024.03.05.583629.

Chain of pT7_6His-AlfaTag-HOXD13 (P35453 263-343): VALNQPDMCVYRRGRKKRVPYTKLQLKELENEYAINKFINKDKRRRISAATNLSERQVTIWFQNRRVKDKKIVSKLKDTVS

This assay concerns the target pT7_6His-AlfaTag-HOXD13 (human, UniProt P35453 263-343). Put plainly: PADIT-seq. The note with it: dsDNA, one strand shown.
On to “CTCGAGGATATCAAGATCTGGCCTCGGCCATATAAAAGGAACCTCTAGCTAGCCGACTCACTATAGGGATAATCGCCCTGAGCAAAGACC”, for which the binding signal worked out at 2.76 ± 0.0974 log2FC.

With “CTCGAGGATATCAAGATCTGGCCTCGGCTGAATAAAAGGAACCTCTAGCTAGCCGACTCACTATAGGGATAATCGCCCTGAGCAAAGACC”, the binding signal was found to be 0.859 ± 0.0895 log2FC.

In the case of “CTCGAGGATATCAAGATCTGGCCTCGGCTGCCTAAAAGGAACCTCTAGCTAGCCGACTCACTATAGGGATAATCGCCCTGAGCAAAGACC”, the binding signal is -0.51 ± 0.109 log2FC.

Turning to “CTCGAGGATATCAAGATCTGGCCTCGGCTCGCTAAAAGGAACCTCTAGCTAGCCGACTCACTATAGGGATAATCGCCCTGAGCAAAGACC”, the binding signal came to 0.138 ± 0.111 log2FC.

Take “CTCGAGGATATCAAGATCTGGCCTCGGCATTGTAAAAGGAACCTCTAGCTAGCCGACTCACTATAGGGATAATCGCCCTGAGCAAAGACC”: the binding signal came out at 2.55 ± 0.0888 log2FC.

In turn, “CTCGAGGATATCAAGATCTGGCCTCGGCTTTTTAAGAGGAACCTCTAGCTAGCCGACTCACTATAGGGATAATCGCCCTGAGCAAAGACC” registered a binding signal of 2.84 ± 0.0822 log2FC.

As for “CTCGAGGATATCAAGATCTGGCCTCGGCAACGTAAAAGGAACCTCTAGCTAGCCGACTCACTATAGGGATAATCGCCCTGAGCAAAGACC”, the binding signal was 0.751 ± 0.0928 log2FC.

“CTCGAGGATATCAAGATCTGGCCTCGGCATCATAAAAGGAACCTCTAGCTAGCCGACTCACTATAGGGATAATCGCCCTGAGCAAAGACC”: the binding signal is 2.56 ± 0.0828 log2FC.

“CTCGAGGATATCAAGATCTGGCCTCGGCCTTTTAACAGGAACCTCTAGCTAGCCGACTCACTATAGGGATAATCGCCCTGAGCAAAGACC” came in with a binding signal of 1.89 ± 0.0877 log2FC.

With “CTCGAGGATATCAAGATCTGGCCTCGGCTTTTTAATGGGAACCTCTAGCTAGCCGACTCACTATAGGGATAATCGCCCTGAGCAAAGACC”, the binding signal was determined as 2.57 ± 0.0871 log2FC.

Regarding “CTCGAGGATATCAAGATCTGGCCTCGGCCCGCTAAAAGGAACCTCTAGCTAGCCGACTCACTATAGGGATAATCGCCCTGAGCAAAGACC”, the binding signal is -0.398 ± 0.11 log2FC.

For “CTCGAGGATATCAAGATCTGGCCTCGGCCTTTTATTCGGAACCTCTAGCTAGCCGACTCACTATAGGGATAATCGCCCTGAGCAAAGACC”, the binding signal is 1.67 ± 0.077 log2FC.

Turning to “CTCGAGGATATCAAGATCTGGCCTCGGCATTTTATAGGGAACCTCTAGCTAGCCGACTCACTATAGGGATAATCGCCCTGAGCAAAGACC”, the binding signal came out at 3.25 ± 0.0782 log2FC.
